Records with an inconclusive call do not appear. Activity calls are given as the source filed them. Rule for the calls, unless noted: active = hit-call score of the fitted dose curve at least 0.9, where 1 is the maximum; inconclusive = response in the unintended direction; inactive = score below 0.9.
Assays:
[1] = target: Nuclear receptor subfamily 1 group I member 3 (Homo sapiens) (UniProt Q14994); test: ATG_CAR_TRANS: Attagene TRANS-FACTORIAL HepG2 Assay for human Constitutive Androstane Receptor (CAR) (AID 2282969); settings: HepG2 Attagene TRANS-FACTORIAL CAR reporter;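 note: activators raise reporter mRNA above DMSO so AC50 marks induction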
Sequence of Nuclear receptor subfamily 1 group I member 3 (Homo sapiens) (Q14994 whole entry, looked up, the tested form may be a part): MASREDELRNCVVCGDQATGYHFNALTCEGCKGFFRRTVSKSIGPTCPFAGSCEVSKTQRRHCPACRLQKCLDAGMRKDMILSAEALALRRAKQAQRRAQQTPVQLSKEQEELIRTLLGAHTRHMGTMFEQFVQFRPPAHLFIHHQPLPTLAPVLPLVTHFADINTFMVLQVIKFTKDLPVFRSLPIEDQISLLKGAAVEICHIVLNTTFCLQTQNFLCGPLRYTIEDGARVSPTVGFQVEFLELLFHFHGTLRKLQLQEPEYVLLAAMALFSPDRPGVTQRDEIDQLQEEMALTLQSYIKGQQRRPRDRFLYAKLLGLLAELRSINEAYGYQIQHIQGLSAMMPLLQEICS
How it was run: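 Readout is reporter mRNA induction, quantified by fluorescent primer extension and capillary electrophoresis after RT-PCR. Cells were HepG2 transiently carrying chimeric NR-Gal4 constructs with GAL4-UAS reporters, treated for 24 h; activity scored upward from DMSO.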

[2] = target: Estrogen receptor (Homo sapiens) (UniProt P03372); test: ATG_ERa_TRANS: Attagene TRANS-FACTORIAL HepG2 Assay for human Estrogen Receptor alpha (ERa) (AID 2282970); settings: HepG2 Attagene TRANS ERa GAL4 reporter, mRNA
Sequence of Estrogen receptor (Homo sapiens) (P03372 whole entry, looked up, the tested form may be a part): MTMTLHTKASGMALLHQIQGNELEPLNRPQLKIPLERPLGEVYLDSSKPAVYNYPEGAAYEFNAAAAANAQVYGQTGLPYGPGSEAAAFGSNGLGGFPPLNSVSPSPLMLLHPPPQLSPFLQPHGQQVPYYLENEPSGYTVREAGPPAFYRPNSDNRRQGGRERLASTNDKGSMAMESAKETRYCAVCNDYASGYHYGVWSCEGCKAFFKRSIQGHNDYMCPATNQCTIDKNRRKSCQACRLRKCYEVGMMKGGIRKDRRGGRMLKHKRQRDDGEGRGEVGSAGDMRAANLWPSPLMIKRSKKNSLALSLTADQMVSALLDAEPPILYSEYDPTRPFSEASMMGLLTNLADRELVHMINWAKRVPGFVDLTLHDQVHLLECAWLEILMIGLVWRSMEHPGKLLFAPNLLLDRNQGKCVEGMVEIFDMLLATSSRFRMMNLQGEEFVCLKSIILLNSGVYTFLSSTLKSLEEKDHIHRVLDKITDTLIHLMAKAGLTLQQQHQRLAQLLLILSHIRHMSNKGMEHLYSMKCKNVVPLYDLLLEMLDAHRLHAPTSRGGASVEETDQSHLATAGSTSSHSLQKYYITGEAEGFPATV
How it was run: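 Transactivation via ERa-Gal4 chimera in HepG2; 24 hour incubation; reporter mRNA detected by fluorescence RT-PCR and capillary electrophoresis.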

[3] = target: X-box-binding protein 1 (Homo sapiens) (UniProt P17861); test: ATG_Xbp1_CIS: Attagene CIS-FACTORIAL HepG2 Assay for human X-box Binding Protein 1 (XBP1) (AID 2282972; active = hit-call score of the fitted dose curve at least 0.9, where 1 is the maximum; inactive = score below 0.9); settings: HepG2 XBP1 cis-element reporter, Attagene multiplex; actives raise or lower the signal
Sequence of X-box-binding protein 1 (Homo sapiens) (P17861 whole entry, looked up): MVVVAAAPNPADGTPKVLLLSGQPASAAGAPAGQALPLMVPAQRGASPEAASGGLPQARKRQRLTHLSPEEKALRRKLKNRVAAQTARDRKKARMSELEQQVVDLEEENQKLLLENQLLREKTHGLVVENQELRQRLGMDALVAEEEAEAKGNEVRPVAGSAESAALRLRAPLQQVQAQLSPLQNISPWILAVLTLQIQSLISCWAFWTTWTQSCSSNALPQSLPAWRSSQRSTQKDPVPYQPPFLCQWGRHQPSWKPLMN
How it was run: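 HepG2 cells transiently transfected with cis-regulated multiple reporter transcription units; endogenous transcription factor activity measured 24 hours after chemical dosing. Reporter mRNA quantified by RT-PCR, 6-FAM primer extension, HpaI digestion and capillary electrophoresis; bidirectional fitting versus DMSO.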

[4] = target: Androgen receptor (Homo sapiens) (UniProt P10275); test: ATG_AR_TRANS: Attagene TRANS-FACTORIAL HepG2 Assay for human Androgen Receptor (AR) (AID 2282973); settings: HepG2 Attagene TRANS-FACTORIAL AR reporter transcription
How it was run: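 Transfected HepG2, 24 h treatment, chimeric NR-Gal4 driving GAL4-UAS reporters. mRNA induction by RT-PCR/capillary electrophoresis fluorescence; DMSO as negative control and baseline.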

[5] = ATG_GAL4_TRANS: Attagene TRANS-FACTORIAL HepG2 Assay for GAL4 (Internal Marker) (AID 2282976); settings: HepG2 Attagene TRANS GAL4 internal marker reporter
How it was run: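 Fluorescence from capillary electrophoresis of labelled RT-PCR products quantifies reporter mRNA induction after 24 h dosing of HepG2 cells carrying transfected GAL4-UAS reporter transcription units. Vehicle DMSO serves as baseline.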

[6] = target: Glucocorticoid receptor (Homo sapiens) (UniProt P04150); test: ATG_GR_TRANS: Attagene TRANS-FACTORIAL HepG2 Assay for human Glucocorticoid Receptor (GR) (AID 2282978); settings: HepG2 Attagene TRANS GR reporter, mRNA transcription;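 note: activators score as hits since higher reporter transcript over DMSO is fitted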
Sequence of Glucocorticoid receptor (Homo sapiens) (P04150 whole entry, looked up, the tested form may be a part): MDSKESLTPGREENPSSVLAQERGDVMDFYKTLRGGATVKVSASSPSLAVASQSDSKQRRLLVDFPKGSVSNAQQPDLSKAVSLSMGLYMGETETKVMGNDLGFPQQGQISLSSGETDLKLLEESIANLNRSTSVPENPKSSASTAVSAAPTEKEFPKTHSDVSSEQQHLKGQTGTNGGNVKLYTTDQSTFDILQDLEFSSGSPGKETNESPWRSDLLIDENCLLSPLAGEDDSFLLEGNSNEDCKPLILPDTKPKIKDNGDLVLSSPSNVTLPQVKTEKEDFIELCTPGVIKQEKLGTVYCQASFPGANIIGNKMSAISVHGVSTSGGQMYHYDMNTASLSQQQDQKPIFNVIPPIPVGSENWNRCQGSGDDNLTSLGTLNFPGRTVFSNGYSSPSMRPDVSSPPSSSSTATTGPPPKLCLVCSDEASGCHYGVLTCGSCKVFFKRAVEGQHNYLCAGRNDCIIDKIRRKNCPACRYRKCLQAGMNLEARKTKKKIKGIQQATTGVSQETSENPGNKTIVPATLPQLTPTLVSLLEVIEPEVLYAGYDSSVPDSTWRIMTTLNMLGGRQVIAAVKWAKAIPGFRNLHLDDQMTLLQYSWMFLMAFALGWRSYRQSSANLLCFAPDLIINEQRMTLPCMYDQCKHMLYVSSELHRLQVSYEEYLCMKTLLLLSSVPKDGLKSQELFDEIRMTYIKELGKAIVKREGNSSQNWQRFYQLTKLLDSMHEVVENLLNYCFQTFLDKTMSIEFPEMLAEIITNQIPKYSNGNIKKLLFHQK
How it was run: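 HepG2 cells transiently transfected with multiplexed reporter units in which chimeric NR-GAL4 proteins drive GAL4-UAS reporters; 24 h compound exposure. Reporter mRNA measured by RT-PCR, 6-FAM labelling, HpaI digestion and capillary electrophoresis; gain-of-signal fitted versus DMSO.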

[7] = target: Bile acid receptor (Homo sapiens) (UniProt Q96RI1); test: ATG_FXR_TRANS: Attagene TRANS-FACTORIAL HepG2 Assay for Farnesoid X Receptor (FXR) (AID 2282979); settings: HepG2 Attagene TRANS FXR-GAL4 reporter transcription;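 note: hits raise reporter mRNA above DMSO so AC50 marks FXR activation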
Sequence of Bile acid receptor (Homo sapiens) (Q96RI1 whole entry, looked up, the tested form may be a part): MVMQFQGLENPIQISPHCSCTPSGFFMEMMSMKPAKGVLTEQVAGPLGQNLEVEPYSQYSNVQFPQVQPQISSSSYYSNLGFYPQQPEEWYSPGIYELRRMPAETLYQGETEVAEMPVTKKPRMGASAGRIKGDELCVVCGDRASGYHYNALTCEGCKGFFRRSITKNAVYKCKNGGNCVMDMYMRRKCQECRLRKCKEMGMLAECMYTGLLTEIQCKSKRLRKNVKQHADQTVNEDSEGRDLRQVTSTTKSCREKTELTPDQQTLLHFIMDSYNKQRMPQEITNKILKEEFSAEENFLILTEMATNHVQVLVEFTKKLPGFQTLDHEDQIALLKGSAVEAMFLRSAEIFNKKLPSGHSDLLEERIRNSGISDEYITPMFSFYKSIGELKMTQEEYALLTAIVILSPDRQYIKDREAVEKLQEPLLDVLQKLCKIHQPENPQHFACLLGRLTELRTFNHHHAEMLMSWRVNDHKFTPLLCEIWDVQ
How it was run: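 Chimeric FXR-GAL4 activity in transiently transfected human HepG2 liver cells is scored as induction of reporter mRNA after 24 h of dosing. Detection uses RT-PCR with fluorescent labelling and capillary electrophoresis, with DMSO serving as baseline.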

[8] = target: Oxysterols receptor LXR-alpha (Homo sapiens) (UniProt Q13133); test: ATG_LXRa_TRANS: Attagene TRANS-FACTORIAL HepG2 Assay for human Liver X Receptor alpha (LXRa) (AID 2282980); settings: HepG2 Attagene TRANS reporter, LXRa transactivation
Sequence of Oxysterols receptor LXR-alpha (Homo sapiens) (Q13133 whole entry, looked up): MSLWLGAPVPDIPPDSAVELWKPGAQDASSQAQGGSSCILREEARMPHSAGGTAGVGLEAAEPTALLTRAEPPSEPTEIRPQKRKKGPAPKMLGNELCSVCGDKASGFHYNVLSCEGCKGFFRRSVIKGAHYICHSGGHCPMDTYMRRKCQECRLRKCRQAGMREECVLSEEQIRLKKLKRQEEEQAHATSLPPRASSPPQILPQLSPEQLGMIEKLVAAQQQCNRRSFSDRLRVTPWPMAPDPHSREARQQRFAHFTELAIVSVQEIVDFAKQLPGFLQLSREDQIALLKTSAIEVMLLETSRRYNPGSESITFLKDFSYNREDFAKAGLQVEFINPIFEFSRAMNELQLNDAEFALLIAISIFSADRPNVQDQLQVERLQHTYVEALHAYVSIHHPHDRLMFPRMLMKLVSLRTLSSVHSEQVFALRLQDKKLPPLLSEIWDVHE
How it was run: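 Transient HepG2 transfectants, 24 h dosing, RT-PCR/CE mRNA reporter quantitation; gain-of-signal vs DMSO.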

[9] = target: Oxysterols receptor LXR-beta (Homo sapiens) (UniProt P55055); test: ATG_LXRb_TRANS: Attagene TRANS-FACTORIAL HepG2 Assay for human Liver X Receptor beta (LXRb) (AID 2282981); settings: HepG2 Attagene TRANS GAL4-LXRb reporter, mRNA
Sequence of Oxysterols receptor LXR-beta (Homo sapiens) (P55055 whole entry, looked up, the tested form may be a part): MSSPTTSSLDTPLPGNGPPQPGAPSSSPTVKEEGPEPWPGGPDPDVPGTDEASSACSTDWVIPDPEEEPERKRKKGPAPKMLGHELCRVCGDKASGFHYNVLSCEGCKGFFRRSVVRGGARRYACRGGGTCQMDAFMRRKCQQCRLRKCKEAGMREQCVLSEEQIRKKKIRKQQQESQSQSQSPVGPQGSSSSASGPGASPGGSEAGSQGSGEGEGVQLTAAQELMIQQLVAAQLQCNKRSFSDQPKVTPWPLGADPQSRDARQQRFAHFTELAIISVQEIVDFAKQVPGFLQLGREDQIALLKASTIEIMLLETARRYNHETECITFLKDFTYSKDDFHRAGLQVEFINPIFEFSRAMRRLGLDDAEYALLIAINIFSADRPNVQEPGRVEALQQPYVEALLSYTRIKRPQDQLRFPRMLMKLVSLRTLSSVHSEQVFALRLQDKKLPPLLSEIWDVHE
How it was run: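 Transient transfection HepG2 (multiplexed RTUs, GAL4-UAS); NR-Gal4 chimera; 24 h exposure; RNA → RT-PCR → 6-FAM primer extension → HpaI → CE; increase vs DMSO.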

[10] = ATG_M_06_TRANS: Attagene TRANS-FACTORIAL HepG2 Assay for M06 Transcription Factor (Internal Marker) (AID 2282983); settings: HepG2 Attagene TRANS M06 internal marker reporter;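 note: reporter transcript level by RT-PCR then capillary electrophoresis fluorescence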
How it was run: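 Measured by capillary electrophoresis of fluorescently labelled RT-PCR products, this endpoint reflects reporter mRNA in HepG2 cells harbouring exogenous NR-GAL4 reporter constructs after 24 h exposure, with DMSO as baseline.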

[11] = ATG_M_32_TRANS: Attagene TRANS-FACTORIAL HepG2 Assay for M32 Transcription Factor (Internal Marker) (AID 2282984); settings: HepG2 Attagene TRANS M32 internal marker reporter;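 note: transcript level of a background control reporter unit measured by RT-PCR and capillary electrophoresis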
How it was run: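 Measures reporter mRNA induction in human HepG2 liver cells after 24 h chemical treatment. Transcripts from transiently transfected GAL4-UAS reporter units are amplified, fluorescently labelled and sized by capillary electrophoresis; gain of signal relative to DMSO.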

[12] = target: Nuclear receptor subfamily 4 group A member 2 (Homo sapiens) (UniProt P43354); test: ATG_NURR1_TRANS: Attagene TRANS-FACTORIAL HepG2 Assay for human Nuclear Receptor Related Protein 1 (NURR1) (AID 2282985); settings: HepG2 Attagene TRANS reporter, mRNA readout
How it was run: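 Transient transfection of HepG2, human liver cells, with multiple GAL4-UAS reporter transcription units. Cells dosed 24 h, RNA isolated, reverse-transcribed, PCR-amplified, FAM-labelled, HpaI-digested, sized by capillary electrophoresis. DMSO served as negative control.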

[13] = target: Transcriptional activator Myb (Homo sapiens) (UniProt P10242); test: ATG_Myb_CIS: Attagene CIS-FACTORIAL HepG2 Assay for human Myeloblastosis (Myb) Proto-Oncogene Transcription Factor (AID 2282986; active = hit-call score of the fitted dose curve at least 0.9, where 1 is the maximum; inactive = score below 0.9); settings: HepG2 Attagene CIS-FACTORIAL Myb reporter transcription; actives raise or lower the signal
Sequence of Transcriptional activator Myb (Homo sapiens) (P10242 whole entry, looked up): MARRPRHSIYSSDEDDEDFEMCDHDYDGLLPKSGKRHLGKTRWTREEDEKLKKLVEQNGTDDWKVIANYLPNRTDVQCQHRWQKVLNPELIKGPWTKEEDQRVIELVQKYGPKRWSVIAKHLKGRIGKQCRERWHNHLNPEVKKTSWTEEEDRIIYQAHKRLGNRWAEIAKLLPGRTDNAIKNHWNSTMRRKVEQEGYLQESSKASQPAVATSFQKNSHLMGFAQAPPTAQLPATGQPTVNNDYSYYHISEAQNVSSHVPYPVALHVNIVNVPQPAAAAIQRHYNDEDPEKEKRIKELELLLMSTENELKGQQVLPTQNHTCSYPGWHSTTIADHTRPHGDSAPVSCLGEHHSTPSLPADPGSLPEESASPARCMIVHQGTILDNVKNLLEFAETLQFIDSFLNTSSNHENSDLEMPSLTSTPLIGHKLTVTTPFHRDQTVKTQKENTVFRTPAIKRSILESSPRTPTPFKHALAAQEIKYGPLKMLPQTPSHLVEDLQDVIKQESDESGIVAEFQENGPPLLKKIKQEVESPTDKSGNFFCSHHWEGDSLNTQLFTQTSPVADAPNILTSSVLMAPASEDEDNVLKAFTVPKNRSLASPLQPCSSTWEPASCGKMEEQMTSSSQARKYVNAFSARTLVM
How it was run: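 HepG2 cells were transiently transfected with cis-regulated multiple reporter transcription units reflecting endogenous Myb activity, then exposed to compound for 24 hours. Reporter mRNA was measured by RT-PCR with capillary electrophoresis; bidirectional fitting versus DMSO baseline.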

[14] = target: Nuclear respiratory factor 1 (Homo sapiens) (UniProt Q16656); test: ATG_NRF1_CIS: Attagene CIS-FACTORIAL HepG2 Assay for human Nuclear Respiratory Factor 1 (NRF1) Orphan Gene (AID 2282987; active = hit-call score of the fitted dose curve at least 0.9, where 1 is the maximum; inactive = score below 0.9); settings: HepG2 NRF1 cis-element reporter, Attagene multiplex; actives raise or lower the signal
Sequence of Nuclear respiratory factor 1 (Homo sapiens) (Q16656 whole entry, looked up): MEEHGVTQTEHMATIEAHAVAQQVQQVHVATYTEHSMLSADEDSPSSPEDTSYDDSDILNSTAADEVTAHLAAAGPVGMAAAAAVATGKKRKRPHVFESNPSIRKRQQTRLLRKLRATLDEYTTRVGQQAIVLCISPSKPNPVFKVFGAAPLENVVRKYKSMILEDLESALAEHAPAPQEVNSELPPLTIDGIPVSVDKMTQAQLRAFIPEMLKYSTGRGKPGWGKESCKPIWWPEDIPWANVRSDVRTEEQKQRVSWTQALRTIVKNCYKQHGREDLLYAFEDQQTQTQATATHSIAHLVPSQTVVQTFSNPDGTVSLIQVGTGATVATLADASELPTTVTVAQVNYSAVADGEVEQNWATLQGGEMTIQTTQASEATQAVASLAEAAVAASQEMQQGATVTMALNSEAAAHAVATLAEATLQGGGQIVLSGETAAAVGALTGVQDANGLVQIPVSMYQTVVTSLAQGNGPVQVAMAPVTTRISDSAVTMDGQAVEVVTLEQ
How it was run: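 HepG2 cells transiently transfected with multiple reporter transcription units under cis-regulatory promoter control, so endogenous transcription-factor activity is read. After 24 h compound exposure, reporter mRNA quantified by RT-PCR, fluorescent labelling, HpaI digestion and capillary electrophoresis; bidirectional fitting versus DMSO.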

[15] = ATG_NFI_CIS: Attagene CIS-FACTORIAL HepG2 Assay for human Nuclear Factor I (NFI) (AID 2282989; active = hit-call score of the fitted dose curve at least 0.9, where 1 is the maximum; inactive = score below 0.9); settings: HepG2 cis-regulatory reporter, NFI response element transcription; actives raise or lower the signal
How it was run: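 Reporter transcription driven by endogenous transcription factors in HepG2 cells; 24 h treatment. Quantitation by labelled RT-PCR fragments on capillary electrophoresis, gain- or loss-of-signal relative to DMSO.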

[16] = target: Myc proto-oncogene protein (Homo sapiens) (UniProt P01106); test: ATG_Myc_CIS: Attagene CIS-FACTORIAL HepG2 Assay for human Myelocytomatosis (Myc) Proto-Oncogene Transcription Factor (AID 2282990; active = hit-call score of the fitted dose curve at least 0.9, where 1 is the maximum; inactive = score below 0.9); settings: HepG2, Attagene cis-reporter transcription factor activity; actives raise or lower the signal
Sequence of Myc proto-oncogene protein (Homo sapiens) (P01106 whole entry, looked up, the tested form may be a part): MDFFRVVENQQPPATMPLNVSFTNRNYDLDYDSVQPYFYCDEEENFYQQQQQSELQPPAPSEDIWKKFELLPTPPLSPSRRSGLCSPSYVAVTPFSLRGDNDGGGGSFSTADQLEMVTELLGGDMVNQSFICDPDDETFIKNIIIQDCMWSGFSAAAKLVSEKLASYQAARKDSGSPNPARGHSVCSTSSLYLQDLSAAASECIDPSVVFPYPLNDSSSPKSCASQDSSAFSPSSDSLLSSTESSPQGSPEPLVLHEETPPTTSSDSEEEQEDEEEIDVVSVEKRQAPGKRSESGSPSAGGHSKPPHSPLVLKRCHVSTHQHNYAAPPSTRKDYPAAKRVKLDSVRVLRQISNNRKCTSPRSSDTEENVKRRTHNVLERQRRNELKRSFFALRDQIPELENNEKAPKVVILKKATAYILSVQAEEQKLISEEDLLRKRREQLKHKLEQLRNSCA
How it was run: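 After 24 h chemical treatment of HepG2 cells carrying multiplexed cis-regulated reporter constructs, reporter transcripts quantified by RT-PCR and capillary electrophoresis of fluorescent fragments. Gain or loss fitted against DMSO baseline.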

[17] = target: Steroid hormone receptor ERR1 (Homo sapiens) (UniProt P11474); test: ATG_ERRa_TRANS: Attagene TRANS-FACTORIAL HepG2 Assay for human Estrogen-Related Receptor alpha (ERRa) (AID 2282971); settings: HepG2 Attagene TRANS reporter, ERRa transactivation
How it was run: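 HepG2 cells were transiently transfected with multiple GAL4-UAS reporter units, then dosed with compound for 24 h. Total RNA was reverse-transcribed, reporter cDNA PCR-amplified and fluorescently labelled, and fragments resolved by capillary electrophoresis; induction was compared with DMSO.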

[18] = ATG_M_19_TRANS: Attagene TRANS-FACTORIAL HepG2 Assay for M19 Transcription Factor (Internal Marker) (AID 2282974); settings: HepG2 Attagene TRANS-FACTORIAL M19 internal marker reporter
How it was run: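 HepG2 cells transiently transfected with multiple GAL4-UAS reporter transcription units were exposed to chemicals for 24 h. Reporter mRNA was read by RT-PCR, 6-FAM primer extension, HpaI digestion and capillary electrophoresis; gain of signal fitted relative to DMSO.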

[19] = target: Estrogen-related receptor gamma (Homo sapiens) (UniProt P62508); test: ATG_ERRg_TRANS: Attagene TRANS-FACTORIAL HepG2 Assay for human Estrogen-Related Receptor gamma (ERRg) (AID 2282977); settings: HepG2 Attagene TRANS reporter, ERRg transactivation;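 note: hits increase reporter signal over DMSO so potencies reflect activators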
How it was run: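 HepG2 cells transiently transfected with multiplexed GAL4-UAS reporter units driven by chimeric NR-Gal4 proteins; 24 h exposure. Reporter mRNA quantified by RT-PCR, fluorescent labelling, HpaI digestion and capillary electrophoresis; gain of signal vs DMSO.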

[20] = target: Hepatocyte nuclear factor 4-alpha (Homo sapiens) (UniProt P41235); test: ATG_HNF4a_TRANS: Attagene TRANS-FACTORIAL HepG2 Assay for human Hepatocyte Nuclear Factor 4 alpha (HNF4a) (AID 2282982); settings: HepG2 HNF4a transactivation reporter, mRNA readout
How it was run: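 Readout is fluorescent reporter-transcript fragments resolved by capillary electrophoresis after RT-PCR from HepG2 cells dosed for 24 h. Cells carried transfected GAL4-UAS reporter constructs measuring exogenous NR-GAL4 chimera activity; DMSO served as baseline.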

Q: Which outcome [1] does the source give for `CCOP(=S)(OCC)SCS(=O)(=O)C(C)(C)C` here?
A: inactive

Q: What about the outcome [2] of the same compound?
A: inactive

Q: What about the outcome [3] of the same compound?
A: inactive

Q: And the outcome [4]?
A: inactive

Q: And the outcome [5]?
A: inactive

Q: What about the outcome [6] of the same compound?
A: inactive

Q: What about the outcome [7] of the same compound?
A: inactive

Q: What about the AC50 [8] of the same compound?
A: 34.1 µM (active)

Q: What about the AC50 [9] of the same compound?
A: 53.5 µM (active)

Q: And the outcome [10]?
A: inactive

Q: And the outcome [11]?
A: inactive

Q: What about the outcome [12] of the same compound?
A: inactive

Q: What about the outcome [13] of the same compound?
A: inactive

Q: And the outcome [14]?
A: inactive

Q: What about the outcome [15] of the same compound?
A: inactive

Q: What about the outcome [16] of the same compound?
A: inactive

Q: What does the source list for `Cc1ccc(OP(=O)(Oc2ccc(C)cc2C)Oc2ccc(C)cc2C)c(C)c1`?
A: outcome [1]: inactive; outcome [2]: inactive; outcome [17]: inactive; outcome [3]: inactive; outcome [4]: inactive; outcome [18]: inactive; outcome [5]: inactive; outcome [19]: inactive; outcome [6]: inactive; outcome [7]: inactive; outcome [10]: inactive; outcome [11]: inactive; outcome [13]: inactive; outcome [14]: inactive; outcome [15]: inactive; outcome [16]: inactive

Q: For `CCCCOC(=O)COC(=O)c1ccccc1C(=O)OCCCC`, which outcome [1] is on record?
A: inactive

Q: And the outcome [2]?
A: inactive

Q: What about the outcome [17] of the same compound?
A: inactive

Q: And the outcome [3]?
A: inactive

Q: What about the outcome [18] of the same compound?
A: inactive

Q: And the outcome [5]?
A: inactive

Q: And the outcome [6]?
A: inactive

Q: And the outcome [20]?
A: inactive

Q: And the outcome [11]?
A: inactive

Q: And the outcome [12]?
A: inactive

Q: And the outcome [13]?
A: inactive

Q: And the outcome [14]?
A: inactive

Q: And the outcome [15]?
A: inactive

Q: And the outcome [16]?
A: inactive

Q: Which outcome [1] does the source give for `c1ccc2sc(SNC3CCCCC3)nc2c1` here?
A: inactive

Q: And the outcome [2]?
A: inactive

Q: And the outcome [3]?
A: inactive

Q: And the outcome [18]?
A: inactive

Q: And the outcome [6]?
A: inactive

Q: What about the outcome [8] of the same compound?
A: inactive

Q: And the outcome [11]?
A: inactive

Q: And the outcome [13]?
A: inactive

Q: What about the outcome [15] of the same compound?
A: inactive

Q: Which outcome [1] does the source give for `Fc1cccc(Cl)c1CCl` here?
A: inactive

Q: And the outcome [2]?
A: inactive

Q: And the outcome [3]?
A: inactive

Q: What about the outcome [18] of the same compound?
A: inactive

Q: What about the outcome [6] of the same compound?
A: inactive

Q: What about the outcome [8] of the same compound?
A: inactive

Q: And the outcome [9]?
A: inactive

Q: And the outcome [10]?
A: inactive

Q: What about the outcome [11] of the same compound?
A: inactive

Q: And the outcome [14]?
A: inactive

Q: What about the outcome [15] of the same compound?
A: inactive

Q: What about the outcome [16] of the same compound?
A: inactive

— PubChem BioAssay (EPA / NIEHS)
